In the supplement of paper PMC7156485 one finds cell number and H1.0 immunofluorescence intensity data, which are given here for eight molecules.

Holding throughout (settings): concentration: 10 µM; 24 h
Test [1] has as its system HCC1569. Description: cell number relative to DMSO (% of DMSO); higher = more cells (less growth inhibition / toxicity). The procedure, abridged: (§1)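 H1.0 nuclear intensity or cell number is expressed as percent of the plate control, with the median of replicates taken. HCC1569 and TDF cells were treated with compounds at 10 µM for 24 h at 37 °C, in triplicate, then fixed and immunostained for H1.0 with DAPI as a nuclear stain. HCC1569 values were smoothed to correct for positional effects.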

Test [2] has as its system TDF. The description is as above. The procedure, abridged:
as §1

Test [3] concerns TDF. The test is described as follows: H1.0 immunofluorescence intensity relative to DMSO (% of DMSO); higher = stronger H1.0 induction, active = 120 or more. The procedure, abridged: as §1
Test [4] relates to HCC1569. Description: H1.0 immunofluorescence intensity relative to DMSO (% of DMSO); higher = stronger H1.0 induction, active = 140 or more. The procedure, abridged: as §1
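Wherever H1.0 immunofluorescence intensity relative to DMSO is given: TDF is a line of transformed human dermal fibroblasts of mesenchymal origin.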
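Wherever cell number relative to DMSO is given: TDF denotes transformed human dermal fibroblasts of mesenchymal origin.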

For the molecule `CC1CC=CC2C3OC3(C)C(C)C3C(Cc4ccccc4)NC(=O)C23OC(=O)OC=CC(C)(O)C1=O` (stereo not given) [Cytochalasin E], the cell number in test [1] was 63.3; in test [2], 32.4. Further, the H1.0 immunofluorescence intensity in test [3] was 226 (active); in test [4] it was 247 (active).
With `CC1=C2CC3C(CC=C4CC(O)CCC43C)C2CCC12OC1CC(C)CNC1C2C` (stereo not given) [Cyclopamine], the cell number turned out to be 104 in test [1] and 107 in test [2]. The H1.0 immunofluorescence intensity in test [3] is 94.9 (inactive); in test [4] it was 92 (inactive).
For `CCCCCCCCC(=O)NCc1ccc(O)c(OC)c1` [N-Vanillylnonanamide], the cell number in test [1] is 76.7; in test [2], 81.3. The H1.0 immunofluorescence intensity was 107 (inactive) in test [3] and 160 (active) in test [4].
On to `CN(C)C(=O)C(CCN1CCC(O)(c2ccc(Cl)cc2)CC1)(c1ccccc1)c1ccccc1.Cl` [Loperamide hydrochloride], for which the cell number turned out to be 84.8 in test [1] and 88.6 in test [2]. The H1.0 immunofluorescence intensity in test [3] was 102 (inactive); in test [4], 122 (inactive).
Regarding `CCCCCC=CC=CC(CCCCCCCC(=O)O)OO` (stereo not given), the cell number is 101 in test [1] and 94 in test [2]. Further, the H1.0 immunofluorescence intensity was 100 (inactive) in test [3] and 94.9 (inactive) in test [4].
In the case of `CN1C2CCC1CC(OC(=O)C(CO)c1ccccc1)C2.CN1C2CCC1CC(OC(=O)C(CO)c1ccccc1)C2.O.O=S(=O)(O)O` (stereo not given) [Atropine sulfate], the cell number in test [1] was found to be 102. Further, the H1.0 immunofluorescence intensity was 91.8 (inactive) in test [3] and 85.2 (inactive) in test [4].
Take `COC(=O)C1(O)CC2OC1(C)n1c3ccccc3c3c4c(c5c6ccccc6n2c5c31)C(=O)NC4` (stereo not given) [K-252a, Nocardiopsis sp.]: the figures for the cell number in test [1] and in test [2] were 33.7 and 2.54, respectively. Besides, in test [4], the H1.0 immunofluorescence intensity is 75.8 (inactive).
Turning to `Br.COC1CC=C2CCN3CCC4=C(CC(=O)OC4)C23C1` (stereo not drawn) [Dihydro-beta-erythroidine hydrobromide], the cell number in test [1] was found to be 104; in test [2] it was 98.2. Further, the figures for the H1.0 immunofluorescence intensity in test [3] and in test [4] were 91.6 (inactive) and 93.8 (inactive), respectively.
